Some test systems named below: SK-MEL-2 melanoma; EKVX NSCLC; SN12C renal; UO-31 renal; TK-10 renal; ACHN renal; CAKI-1 renal; A498 renal; CCRF-CEM leukemia; MOLT-4 leukemia; SR leukemia; RPMI-8226 leukemia; OVCAR-8 ovarian; OVCAR-5 ovarian; OVCAR-4 ovarian; SK-OV-3 ovarian; IGROV1 ovarian; OVCAR-3 ovarian; HS 578T breast; NCI/ADR-RES ovarian.
Common to all, as to test: NCI-60 one-dose screen, 48 h (100 = growth as untreated, 0 = no growth, -100 = all killed)
What all share (settings): 10 µM unless noted

Structures are written as SMILES. Compounds without any hit were thinned out: in the full panel of roughly 83,000, 20% have a hit.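 Method: cells in 96-well plates; compound added at one concentration; 48 h incubation; percent growth measured; values under 10 scored active.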 Values without a mark were called inactive. Activity calls are given as the source filed them.

In the case of `Cc1ccc(-c2nc(/C=N/Nc3cc(C)nc4ccc(Br)cc34)c(C)o2)cc1`, the growth with SK-MEL-2 melanoma was 95.8%; in the experiment on EKVX NSCLC, 2.6% (active); with SN12C renal, -83.4% (active); in the experiment on UO-31 renal it was -98% (active); in the experiment on TK-10 renal, -17.5% (active); in the experiment on ACHN renal, -85.1% (active). Besides, the growth was -71.5% (active) in the experiment with CAKI-1 renal; 86.6% in the experiment with A498 renal; -42.1% (active) in the experiment with CCRF-CEM leukemia; -34.7% (active) in the experiment on MOLT-4 leukemia; 2.27% (active) in the experiment with SR leukemia; -38.5% (active) in the experiment on RPMI-8226 leukemia. Besides, the growth is -63.5% (active) in the experiment on OVCAR-8 ovarian; -68.7% (active) in the experiment on OVCAR-5 ovarian; -94.3% (active) in the experiment on OVCAR-4 ovarian; 105% in the experiment with SK-OV-3 ovarian; -77.3% (active) in the experiment with IGROV1 ovarian; -94.8% (active) in the experiment on OVCAR-3 ovarian. The growth in the experiment with HS 578T breast was 102%; with NCI/ADR-RES ovarian, -69.9% (active).
For the compound `CN1CCN(Cc2ccc(NC(=O)c3cncc(C#Cc4cnc(N)c5cccnc45)c3)cc2C(F)(F)F)CC1`, the growth is -27.1% (active) with SK-MEL-2 melanoma; 14.1% with EKVX NSCLC; 11.6% in the experiment on SN12C renal; 2.87% (active) with UO-31 renal; 50.1% with TK-10 renal; 6.51% (active) in the experiment with ACHN renal. In addition, the growth with CAKI-1 renal was 1.93% (active); in the experiment with A498 renal it was -27.5% (active); with CCRF-CEM leukemia it was 16.9%; with MOLT-4 leukemia, 18.1%; in the experiment on SR leukemia, 15.4%; in the experiment on RPMI-8226 leukemia, 18.5%. For the same compound, the growth is 29.5% in the experiment with OVCAR-8 ovarian; 12.5% in the experiment with OVCAR-5 ovarian; 36.8% with OVCAR-4 ovarian; -10.9% (active) in the experiment on SK-OV-3 ovarian; 7.64% (active) in the experiment with IGROV1 ovarian; 34.6% in the experiment on OVCAR-3 ovarian. The growth was -2.09% (active) with HS 578T breast and 87% in the experiment with NCI/ADR-RES ovarian.
In the case of `NS(=O)(=O)N(c1cc(C(F)(F)F)cc(C(F)(F)F)c1)C1CCN(Cc2ccc(F)cc2)CC1`, the growth with SK-MEL-2 melanoma was 74.2%; in the experiment with EKVX NSCLC it was 72.2%; with SN12C renal it was 42.2%; in the experiment on UO-31 renal it was 35.6%; in the experiment on TK-10 renal, 81.4%; in the experiment on ACHN renal, 75.2%. Also, the growth in the experiment on CAKI-1 renal is 62.5%; in the experiment on A498 renal it was 76.3%; with CCRF-CEM leukemia it was 64%; in the experiment on MOLT-4 leukemia it was 39%; with SR leukemia, -35.1% (active); in the experiment on RPMI-8226 leukemia it was 28.1%. Further, the growth in the experiment on OVCAR-8 ovarian was 73.2%; in the experiment on OVCAR-5 ovarian, 90.9%; with OVCAR-4 ovarian, 72.4%; in the experiment on SK-OV-3 ovarian it was 87.9%; in the experiment on IGROV1 ovarian it was 61.9%; with OVCAR-3 ovarian, 60%. Also, the growth with HS 578T breast was 84%; in the experiment on NCI/ADR-RES ovarian it was 51.3%.
For `COc1cc(OC)c(/C=C/S(=O)(=O)Cc2cnc(OC)c(N)c2)c(OC)c1`, the growth in the experiment with SK-MEL-2 melanoma was 24.2%; with EKVX NSCLC, 37.9%; with SN12C renal, 23.7%; with UO-31 renal, 25.5%; with TK-10 renal, 27.9%; with ACHN renal, 25.7%. Moreover, the growth in the experiment on CAKI-1 renal is 34%; with A498 renal, -1.94% (active); in the experiment with CCRF-CEM leukemia it was 15.8%; in the experiment with MOLT-4 leukemia, 1.79% (active); in the experiment with SR leukemia, -6.9% (active); in the experiment with RPMI-8226 leukemia, 29.1%. The growth in the experiment on OVCAR-8 ovarian was 18.9%; in the experiment on OVCAR-5 ovarian, 55.2%; with OVCAR-4 ovarian, 50.3%; with SK-OV-3 ovarian, 11.9%; with IGROV1 ovarian it was 29.4%; in the experiment on OVCAR-3 ovarian, -13.5% (active). Further, the growth was 47.5% in the experiment with HS 578T breast and 7.65% (active) in the experiment with NCI/ADR-RES ovarian.
As for `C(=N\Nc1ccccn1)/c1ccccn1`, the growth with SK-MEL-2 melanoma was 48.9%; with EKVX NSCLC, 25.8%; in the experiment on SN12C renal, 36.5%; with UO-31 renal, -10.7% (active); in the experiment with TK-10 renal, 17.5%; with ACHN renal, 14.1%. The growth is 10.5% in the experiment on CAKI-1 renal; 22.4% with A498 renal; 0.917% (active) in the experiment on CCRF-CEM leukemia; 18.8% with MOLT-4 leukemia; 15.8% in the experiment with SR leukemia; 35.5% in the experiment on RPMI-8226 leukemia. The growth with OVCAR-8 ovarian was 13.6%; with OVCAR-5 ovarian it was 40.7%; with OVCAR-4 ovarian, 10.6%; in the experiment on SK-OV-3 ovarian, 30.5%; with IGROV1 ovarian, 10.7%; in the experiment on OVCAR-3 ovarian it was 7.56% (active). The values for the growth with HS 578T breast and with NCI/ADR-RES ovarian were 62.8% and -9.79% (active), respectively.
Take `Cn1c2ccccc2c2c3[nH]c(=O)[nH]c(=O)c3c3c4ccccc4n(C)c3c21`: the growth in the experiment on SK-MEL-2 melanoma is 67%; with EKVX NSCLC, 29%; in the experiment with SN12C renal it was 33.7%; in the experiment with UO-31 renal, 11.8%; with TK-10 renal it was 36.4%; with ACHN renal, 7.31% (active). Besides, the growth is 41.5% with CAKI-1 renal; -4.05% (active) with A498 renal; 52.9% in the experiment with CCRF-CEM leukemia; 49.4% with MOLT-4 leukemia; 13.7% in the experiment with SR leukemia; 33.1% in the experiment with RPMI-8226 leukemia. Besides, the growth with OVCAR-8 ovarian was 31.3%; in the experiment with OVCAR-5 ovarian, 23.8%; in the experiment on OVCAR-4 ovarian, -10.1% (active); with SK-OV-3 ovarian it was 48.6%; in the experiment on IGROV1 ovarian, 22.5%; in the experiment on OVCAR-3 ovarian, 4.89% (active). The growth in the experiment with HS 578T breast is -7.29% (active); with NCI/ADR-RES ovarian it was 32.2%.
Take `COc1cnc2c(c1)C(=O)c1c-2n(CCCN2CCN(C)CC2)c(=O)c2cc([N+](=O)[O-])ccc12`: the growth with SK-MEL-2 melanoma was -14.2% (active); in the experiment with EKVX NSCLC, -43.8% (active); with SN12C renal it was -57.7% (active); in the experiment on UO-31 renal it was -86.6% (active); in the experiment on TK-10 renal it was -89.7% (active); in the experiment with ACHN renal it was -94.5% (active). Also, the growth is -91.4% (active) in the experiment with CAKI-1 renal; -95.9% (active) in the experiment on A498 renal; -27.3% (active) in the experiment with CCRF-CEM leukemia; -23.2% (active) with MOLT-4 leukemia; -23.6% (active) with SR leukemia; -41.6% (active) with RPMI-8226 leukemia. Further, the growth was -21.9% (active) in the experiment on OVCAR-8 ovarian; 111% in the experiment on OVCAR-5 ovarian; -81.7% (active) with OVCAR-4 ovarian; 86.6% in the experiment on SK-OV-3 ovarian; -55.2% (active) with IGROV1 ovarian; -84.6% (active) with OVCAR-3 ovarian. For the same compound, the growth with HS 578T breast was 94.8%; in the experiment on NCI/ADR-RES ovarian, -2.68% (active).
For the compound `COc1ccc(/C=C/C(=O)c2c(O)c(C)c(O)c3c2OC2=CC(O)=C(C(C)=O)C(=O)[C@]23C)cc1`, the growth in the experiment on SK-MEL-2 melanoma is -54.6% (active); in the experiment with EKVX NSCLC, -2.89% (active); with SN12C renal, -31.3% (active); with UO-31 renal, -22.5% (active); in the experiment on TK-10 renal, -9.84% (active); with ACHN renal, 0.0747% (active). Moreover, the growth in the experiment on CAKI-1 renal is 6.28% (active); with A498 renal it was -56.2% (active); in the experiment with CCRF-CEM leukemia, -29.9% (active); in the experiment with MOLT-4 leukemia it was -27.9% (active); in the experiment on SR leukemia it was -17.6% (active); in the experiment with RPMI-8226 leukemia it was -28.9% (active). The growth with OVCAR-8 ovarian is -14.9% (active); in the experiment on OVCAR-5 ovarian, 7.96% (active); in the experiment on OVCAR-4 ovarian, 12.1%; in the experiment with SK-OV-3 ovarian it was -24.9% (active); with IGROV1 ovarian it was -8.12% (active); with OVCAR-3 ovarian, -20.5% (active). Further, the growth in the experiment on HS 578T breast was -9.2% (active); in the experiment on NCI/ADR-RES ovarian, -13.5% (active).

Values taken from PubChem BioAssay (NCI).
